FLuc inh: Photinus pyralis luciferase inhibition; purified P. pyralis luciferase, luminescence, biochemical; Potency, µM (titrated, usually from 115 µM), hits mostly inhibitors; 76,000 tested, 2.5% active; note: nearly all actives have a fitted effect of over 65% in size
Target sequence (P08659 whole entry, looked up): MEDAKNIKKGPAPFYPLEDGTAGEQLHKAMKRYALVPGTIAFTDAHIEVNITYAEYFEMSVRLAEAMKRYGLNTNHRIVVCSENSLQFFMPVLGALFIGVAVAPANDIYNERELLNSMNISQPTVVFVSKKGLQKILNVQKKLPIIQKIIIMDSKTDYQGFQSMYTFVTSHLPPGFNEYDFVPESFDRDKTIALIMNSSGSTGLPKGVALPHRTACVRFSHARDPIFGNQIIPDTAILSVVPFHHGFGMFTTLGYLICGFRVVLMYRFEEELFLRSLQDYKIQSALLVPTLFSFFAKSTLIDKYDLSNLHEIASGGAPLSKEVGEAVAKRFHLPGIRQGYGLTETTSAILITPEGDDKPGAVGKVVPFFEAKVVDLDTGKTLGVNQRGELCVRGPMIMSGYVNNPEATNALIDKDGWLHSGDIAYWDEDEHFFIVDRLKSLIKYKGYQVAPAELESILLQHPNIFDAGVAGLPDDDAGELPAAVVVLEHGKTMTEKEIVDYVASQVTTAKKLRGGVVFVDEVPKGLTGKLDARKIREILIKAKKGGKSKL
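Purified 10nM P. pyralis luciferase with 10uM D-luciferin and 10uM ATP in 50mM Tris acetate pH 7.5, 10mM Mg acetate, 0.01% Tween-20, 0.05% BSA. qHTS titration; luminescence read by CCD imager.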
hNpr1 antagonist: blocks ANP-stimulated signaling of human Npr1 receptor | Potency, µM (highest dose often 46.3 µM), most hits filed as inhibitors | P16066 | HEK293 hNpr1 GloSensor cGMP, ANP-stimulated luminescence | 76,000 tested, 1.6% active | AID 1347048; calls by dose curve; note: nearly all actives have a fitted effect of over 60% in size
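Compound pre-incubated 30 min at room temperature on GloSensor-loaded HEK293 cells stably carrying hNpr1 and the pGS-40F cGMP biosensor. Stimulation uses hNppA at 0.1 nM final; luminescence is taken at baseline and 20 min post-agonist.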
HEK293 tox: kills HEK 293 cells; HEK 293 viability, ATP luminescence (CellTiter-Glo), 48-72 h; Potency, µM (doses to about 115 µM), hits mostly inhibitors; 94,000 tested, 6.6% active; note: nearly all actives have a fitted effect of over 60% in size
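ATP-coupled CellTiter-Glo luminescence served as viability read-out, recorded 10 min after reagent addition at room temperature. HEK 293 cells, 250 cells/well, had been incubated with pintool-transferred compound for 48 or 72 hr at 37 degree Celsius.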
3T3 cytotox: cytotoxic compounds in NIH 3T3 cells | NIH 3T3 viability, CellTiter-Glo ATP luminescence, 48-72 h | Potency, µM (highest dose often 96.7 µM), hits mostly inhibitors | 94,000 tested, 4.3% active | AID 1345082; note: nearly all actives have a fitted effect of over 55% in size
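ATP-dependent luminescence (CellTiter-Glo) served as the viability signal for NIH 3T3 cells treated with compound for 48 or 72 hr at 37 °C.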
Each line names hits and unclear results; the compound was inactive in the other large screens. In the library only some 11% were active in any assay of this set; here they are far more common. Unless noted, calls come from the whole dose curve; as a rule, active = well fitted curve in the direction sought with a large enough effect; inconclusive = small, poorly fitted or top-dose-only effect, or another doubt; inactive = no such curve, though single readings can be large; an effect the other way counts as inactive or inconclusive.

O=C(c1ccc(Cl)cc1)N1CC2(CCN(Cc3c[nH]c4ccccc34)CC2)Cc2ccccc21	HEK293 tox 20µM, 3T3 cytotox 11µM (no result: FLuc inh, hNpr1 antagonist)
O=C(NC1CCNCC1)c1cc(C2CC2)nc2c1c(C1CCCN1)nn2-c1ccccc1 (stereo not drawn)	HEK293 tox 45µM, 3T3 cytotox 22µM (no result: FLuc inh, hNpr1 antagonist)
COc1ccc(C(=O)NC2CCN(c3cc(-c4ccc(Cl)cc4)[nH]n3)C2)cc1OC (stereo not drawn)	HEK293 tox inconclusive, 3T3 cytotox inconclusive
CC(C)(C)c1ccc(C(=O)Nc2ccc(C(O)[C@H]3COCC(=O)N3Cc3ccccn3)cc2)cc1 (stereo partly drawn)	FLuc inh 16µM, HEK293 tox inconclusive, 3T3 cytotox inconclusive
CCOc1cc(C(=O)NC2CCN(c3cc(-c4ccc(OC)cc4)[nH]n3)C2)cc(OCC)c1OCC (stereo not drawn)	HEK293 tox 39.8µM, 3T3 cytotox 22.4µM
COCCc1noc([C@@H]2CC(F)(F)CN2C(=O)Cn2cc(C)cn2)n1	none
CCC(NC(=O)c1ccc2nc(-c3ccc(F)cc3)cn2c1)c1ncc(C)[nH]1 (stereo not drawn)	FLuc inh 7.94µM, HEK293 tox inconclusive, 3T3 cytotox inconclusive
CCCS(=O)(=O)N1CCCC1c1nc2ccccc2s1 (stereo not drawn)	HEK293 tox inconclusive
Cc1ccc(C2Cn3nnc(C(=O)N4CCC(C(=O)NCC(C)c5ccccc5)CC4)c3CO2)cc1 (stereo not drawn)	FLuc inh 31.6µM
O[C@@H]1C[C@@H](c2nc(-c3ccccc3)no2)N(Cc2ccccc2)C1	3T3 cytotox inconclusive
O=C(O)c1ccccc1CN1CCC2(Cc3ccccc3CNC2=O)C1 (stereo not drawn)	none (no result: FLuc inh, hNpr1 antagonist)
Cc1ccc(C2Cn3nnc(C(=O)N4CCC(C(=O)NC5CCC(C)CC5)CC4)c3CO2)cc1 (stereo not drawn)	FLuc inh 28.2µM
CN(C)c1ccc2ncc(Nc3ccccc3)n2n1	FLuc inh inconclusive, HEK293 tox 112µM, 3T3 cytotox inconclusive
CC(C)Cc1cc(C(=O)N2CCC3(CC2)Nc2ccccc2NC3=O)n[nH]1	HEK293 tox inconclusive
CC1(c2ccccc2)N(Cc2ccccc2)C(=O)OC12CCN(C(=O)CN1CCOCC1)CC2 (stereo not drawn)	3T3 cytotox 14µM
CN1c2cc(C(=O)NCc3ccccc3)ccc2C(=O)N2CCCCCC21 (stereo not drawn)	HEK293 tox inconclusive
CCOC(=O)c1cn(C2CN(C(=O)c3ccccc3Br)C2)nn1	none
Cc1cccc(-c2cccc(NC(=O)C3CCCN(C(=O)c4cccc(C)n4)C3)c2)c1 (stereo not drawn)	FLuc inh 25.1µM, HEK293 tox inconclusive, 3T3 cytotox inconclusive
O=C(NCC1CC1)c1ccc2nccn2c1	none (no result: FLuc inh, hNpr1 antagonist)
Cc1ncc(CN2CCCC2C(=O)Nc2ccc(-c3cccc(F)c3)cc2)n1C (stereo not drawn)	HEK293 tox 20µM, 3T3 cytotox inconclusive
CCc1ccccc1CN1CCCC12Cc1ccccc1CNC2=O (stereo not drawn)	HEK293 tox 79µM, 3T3 cytotox inconclusive (no result: FLuc inh, hNpr1 antagonist)
Cc1cccc(NC(=O)Nc2ccc(C)n(CC(=O)N(C)C)c2=O)c1	FLuc inh inconclusive
CCOC(=O)c1ccc(NC(=O)N2Cc3[nH]cnc3C[C@H]2c2nc(-c3ccc(C)cc3)no2)cc1	FLuc inh 31.6µM, HEK293 tox inconclusive, 3T3 cytotox inconclusive
Cc1ccc(C2Cn3nnc(C(=O)N4CCC(C(=O)NCc5cccs5)CC4)c3CO2)cc1 (stereo not drawn)	FLuc inh 35.5µM
CC(C)CCN1CCOCCNC(=O)CC1	none
O[C@H]1[C@H](NCc2ccc(-c3ccccc3)cc2)[C@H]2CO[C@H](O2)[C@@H]1Sc1ccccc1	hNpr1 antagonist inconclusive, HEK293 tox 40µM, 3T3 cytotox 63µM
Cc1noc(-c2ccc(OC3CN(C(=O)c4sccc4C)C3)cc2)n1	hNpr1 antagonist inconclusive, HEK293 tox inconclusive, 3T3 cytotox inconclusive
COCCNc1ncc(-c2cccc(N)c2)c2c1OCC2	FLuc inh 25µM, HEK293 tox inconclusive, 3T3 cytotox inconclusive
C=CCNC(=O)N1CCC(O)(c2csc(CN(CC)CC)n2)CC1	none
CCOC(=O)c1ccc(NC(=O)N2Cc3[nH]cnc3C[C@H]2c2nc(-c3cccc(C)c3)no2)cc1	FLuc inh inconclusive, HEK293 tox inconclusive, 3T3 cytotox inconclusive
O=C(NCc1cc(F)ccc1F)C1Cn2cccc2C(=O)N1Cc1ccccc1 (stereo not drawn)	none
CCCCC(=O)Nc1ccc(C)cc1NC(=O)c1ccc(CN(C)C)o1	none
Cc1nc([C@H]2CCN(Cc3ccc(F)c(F)c3)C[C@H]2NC(=O)C2CC2)n[nH]1	none
Cc1ccccc1-c1cc(C(=O)NCCc2cnc[nH]2)c2c(c1)N(C)CCO2	HEK293 tox inconclusive, 3T3 cytotox 100µM
COc1ccc(C(=O)NC2CCCN(c3cc(-c4ccccc4)[nH]n3)C2)cc1 (stereo not drawn)	FLuc inh 25.1µM, HEK293 tox inconclusive, 3T3 cytotox inconclusive
COc1ccc(C(=O)N2CCC(Cc3nc(C(C)C)no3)CC2)cc1	hNpr1 antagonist inconclusive, HEK293 tox inconclusive, 3T3 cytotox inconclusive
O=C(NCCCc1ccccc1F)[C@@]12CNC[C@@H]1CN(Cc1ccccc1)C2	HEK293 tox 45µM, 3T3 cytotox 28µM
O=C1NCc2ccccc2CC12CCN(Cc1cccc(C(F)(F)F)c1)C2 (stereo not drawn)	HEK293 tox 40µM, 3T3 cytotox inconclusive (no result: FLuc inh, hNpr1 antagonist)
CC(C)(C)c1nc(C(=O)N2CCN(c3ncccn3)CC2)n2ccncc12	HEK293 tox inconclusive (no result: FLuc inh, hNpr1 antagonist)
Cn1ccc2ccc(-c3nc(C4CCOC4)no3)cc21 (stereo not drawn)	FLuc inh 35.5µM, 3T3 cytotox inconclusive
CCc1nc2c(c(-c3ccc(Cl)cc3)n1)CCN(Cc1ccc(N(C)C)cc1)CC2	HEK293 tox inconclusive, 3T3 cytotox inconclusive
Cc1ccc2nc(CO[C@H]3CN(Cc4cn(C)c5ccccc45)C[C@H]3F)[nH]c2c1	hNpr1 antagonist inconclusive, HEK293 tox 89.1µM, 3T3 cytotox 79.4µM
O=C(NC1CCN(Cc2ccc(-c3ccsc3)cc2)C1)c1ccncc1 (stereo not drawn)	HEK293 tox 40µM, 3T3 cytotox inconclusive (no result: FLuc inh, hNpr1 antagonist)
Cc1nc(CN2CCOC3(CCN([S+](=O)([O-])c4ccc(C#N)cc4)CC3)C2=O)cs1	3T3 cytotox inconclusive
O=C1N(C2CCOCC2)C[C@H]2CN(CCCc3ccccc3)CCN12	none
O=C(Nc1ccccc1)N1Cc2[nH]cnc2C[C@H]1c1nc(-c2ccc3ccccc3c2)no1	none
CN1C(=O)C2(CCN(Cc3ccsc3)C2)c2ccccc21 (stereo not drawn)	HEK293 tox inconclusive, 3T3 cytotox inconclusive
CC(c1cccs1)N(C)C(=O)Nc1ccc(Cl)cc1 (stereo not drawn)	FLuc inh 45µM, HEK293 tox inconclusive, 3T3 cytotox 79µM
CNC(=O)[C@@H]1C[C@H](n2cc(CNC(=O)Nc3ccc(Cl)cc3C)nn2)CN1	none
CCOc1ccc(CN2CCN(c3ncnc4[nH]ccc34)CC2CCO)cc1 (stereo not drawn)	FLuc inh inconclusive
COc1ccc(OCC2(C)COc3ccc(C(=O)N(C)C)cc3N2)cc1 (stereo not drawn)	hNpr1 antagonist inconclusive, HEK293 tox inconclusive
CN1c2cc(C(=O)Nc3ccc(F)c(Cl)c3)ccc2C(=O)N2CCCCC21 (stereo not drawn)	HEK293 tox inconclusive, 3T3 cytotox inconclusive
CC(C)(C)c1nc(C(=O)NCCc2ccc(Cl)cc2)n2ccccc12	3T3 cytotox inconclusive (no result: FLuc inh, hNpr1 antagonist)

Assay outcomes deposited in PubChem BioAssay by National Center for Advancing Translational Sciences (NCATS).
